The values below come from the supplement of paper PMC12067093, “Discovery and optimisation of a covalent ligand for TRIM25 and its application to targeted protein ubiquitination” (Chemical Science, 2025).

Compound in the assay: CC1Cc2ccccc2N1C(=O)C1CCCN(C1)C(=O)CCl (mixture of isomers) [TRIM25 ligand 11 (diastereomer mixture)]
Kind of assay: probe-labelled cysteine peptide fold change vs DMSO (competition) (log2 fold change); higher = less target engagement (more negative = stronger competition). As to conditions: THP-1, incubation time: 4 h.

About 21,000 targets were measured; listed, in parts, are those with the largest changes and a random draw of the rest.
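Also: competitive chemoproteomic profiling in live THP-1 cells with an iodoacetamide desthiobiotin (IA-DTB) probe, comparing probe-labelled peptide intensities in compound-treated cells against DMSO-treated controls.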

Chain of UniProt Q07617 (Q07617 whole entry, looked up): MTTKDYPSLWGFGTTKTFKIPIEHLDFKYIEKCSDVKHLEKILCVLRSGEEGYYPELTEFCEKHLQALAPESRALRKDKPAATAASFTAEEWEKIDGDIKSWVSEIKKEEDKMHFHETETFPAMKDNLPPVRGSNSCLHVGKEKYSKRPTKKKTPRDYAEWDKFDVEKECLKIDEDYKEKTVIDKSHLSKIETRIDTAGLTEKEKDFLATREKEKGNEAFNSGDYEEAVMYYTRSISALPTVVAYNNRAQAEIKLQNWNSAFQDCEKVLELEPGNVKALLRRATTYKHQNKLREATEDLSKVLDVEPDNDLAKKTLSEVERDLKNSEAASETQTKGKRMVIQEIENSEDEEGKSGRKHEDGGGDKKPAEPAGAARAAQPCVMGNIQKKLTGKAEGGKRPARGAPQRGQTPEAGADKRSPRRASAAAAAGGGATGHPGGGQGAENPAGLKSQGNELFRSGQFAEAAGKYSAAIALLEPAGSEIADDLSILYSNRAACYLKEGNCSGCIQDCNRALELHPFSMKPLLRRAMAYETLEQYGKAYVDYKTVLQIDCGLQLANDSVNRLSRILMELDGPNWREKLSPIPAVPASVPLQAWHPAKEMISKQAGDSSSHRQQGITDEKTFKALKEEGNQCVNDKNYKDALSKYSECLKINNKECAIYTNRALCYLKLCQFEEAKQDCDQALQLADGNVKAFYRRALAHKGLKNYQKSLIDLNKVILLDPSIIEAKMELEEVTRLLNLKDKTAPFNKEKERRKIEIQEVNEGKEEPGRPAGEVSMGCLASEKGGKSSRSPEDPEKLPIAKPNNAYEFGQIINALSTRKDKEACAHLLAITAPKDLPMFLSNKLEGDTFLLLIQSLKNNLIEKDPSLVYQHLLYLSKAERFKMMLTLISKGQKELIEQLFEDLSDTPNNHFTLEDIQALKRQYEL
Chain of UniProt Q13485 (Q13485 whole entry, looked up): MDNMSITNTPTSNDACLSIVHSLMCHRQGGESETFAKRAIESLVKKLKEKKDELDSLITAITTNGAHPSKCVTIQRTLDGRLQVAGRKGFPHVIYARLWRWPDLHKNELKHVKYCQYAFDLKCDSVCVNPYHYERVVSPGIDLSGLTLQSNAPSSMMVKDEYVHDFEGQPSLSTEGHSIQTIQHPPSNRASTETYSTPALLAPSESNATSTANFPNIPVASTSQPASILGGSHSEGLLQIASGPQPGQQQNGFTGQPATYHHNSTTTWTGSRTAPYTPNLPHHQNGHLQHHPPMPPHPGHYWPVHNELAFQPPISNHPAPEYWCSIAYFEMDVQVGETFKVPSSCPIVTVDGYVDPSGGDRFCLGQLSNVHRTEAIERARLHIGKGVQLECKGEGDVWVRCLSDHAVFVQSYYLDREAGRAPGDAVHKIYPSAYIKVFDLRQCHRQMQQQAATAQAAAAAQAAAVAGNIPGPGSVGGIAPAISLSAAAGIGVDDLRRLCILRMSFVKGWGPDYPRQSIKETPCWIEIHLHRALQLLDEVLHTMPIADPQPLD
Chain of UniProt Q6IA17 (Q6IA17 whole entry): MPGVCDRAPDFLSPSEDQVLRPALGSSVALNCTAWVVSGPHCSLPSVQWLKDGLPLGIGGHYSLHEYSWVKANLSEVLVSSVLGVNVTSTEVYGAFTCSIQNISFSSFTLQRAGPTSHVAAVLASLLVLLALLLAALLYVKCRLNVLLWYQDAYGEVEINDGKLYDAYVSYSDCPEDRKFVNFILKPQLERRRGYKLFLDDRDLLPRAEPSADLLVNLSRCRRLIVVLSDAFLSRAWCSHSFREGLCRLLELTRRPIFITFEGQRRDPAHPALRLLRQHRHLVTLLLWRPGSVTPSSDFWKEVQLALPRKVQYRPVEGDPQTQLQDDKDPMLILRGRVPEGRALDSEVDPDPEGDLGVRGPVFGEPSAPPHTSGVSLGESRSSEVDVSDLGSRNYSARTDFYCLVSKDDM
Chain of UniProt P55735 (P55735 whole entry, looked up): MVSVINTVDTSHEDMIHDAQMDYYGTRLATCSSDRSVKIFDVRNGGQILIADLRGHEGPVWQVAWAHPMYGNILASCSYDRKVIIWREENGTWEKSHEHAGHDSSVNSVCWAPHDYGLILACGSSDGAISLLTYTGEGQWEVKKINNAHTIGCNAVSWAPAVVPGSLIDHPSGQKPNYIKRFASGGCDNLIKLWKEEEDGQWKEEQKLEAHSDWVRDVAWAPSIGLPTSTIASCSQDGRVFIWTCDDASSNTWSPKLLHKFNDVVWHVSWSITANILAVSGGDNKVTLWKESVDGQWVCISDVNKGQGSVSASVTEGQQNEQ
Chain of UniProt P18583 (P18583 whole entry, looked up): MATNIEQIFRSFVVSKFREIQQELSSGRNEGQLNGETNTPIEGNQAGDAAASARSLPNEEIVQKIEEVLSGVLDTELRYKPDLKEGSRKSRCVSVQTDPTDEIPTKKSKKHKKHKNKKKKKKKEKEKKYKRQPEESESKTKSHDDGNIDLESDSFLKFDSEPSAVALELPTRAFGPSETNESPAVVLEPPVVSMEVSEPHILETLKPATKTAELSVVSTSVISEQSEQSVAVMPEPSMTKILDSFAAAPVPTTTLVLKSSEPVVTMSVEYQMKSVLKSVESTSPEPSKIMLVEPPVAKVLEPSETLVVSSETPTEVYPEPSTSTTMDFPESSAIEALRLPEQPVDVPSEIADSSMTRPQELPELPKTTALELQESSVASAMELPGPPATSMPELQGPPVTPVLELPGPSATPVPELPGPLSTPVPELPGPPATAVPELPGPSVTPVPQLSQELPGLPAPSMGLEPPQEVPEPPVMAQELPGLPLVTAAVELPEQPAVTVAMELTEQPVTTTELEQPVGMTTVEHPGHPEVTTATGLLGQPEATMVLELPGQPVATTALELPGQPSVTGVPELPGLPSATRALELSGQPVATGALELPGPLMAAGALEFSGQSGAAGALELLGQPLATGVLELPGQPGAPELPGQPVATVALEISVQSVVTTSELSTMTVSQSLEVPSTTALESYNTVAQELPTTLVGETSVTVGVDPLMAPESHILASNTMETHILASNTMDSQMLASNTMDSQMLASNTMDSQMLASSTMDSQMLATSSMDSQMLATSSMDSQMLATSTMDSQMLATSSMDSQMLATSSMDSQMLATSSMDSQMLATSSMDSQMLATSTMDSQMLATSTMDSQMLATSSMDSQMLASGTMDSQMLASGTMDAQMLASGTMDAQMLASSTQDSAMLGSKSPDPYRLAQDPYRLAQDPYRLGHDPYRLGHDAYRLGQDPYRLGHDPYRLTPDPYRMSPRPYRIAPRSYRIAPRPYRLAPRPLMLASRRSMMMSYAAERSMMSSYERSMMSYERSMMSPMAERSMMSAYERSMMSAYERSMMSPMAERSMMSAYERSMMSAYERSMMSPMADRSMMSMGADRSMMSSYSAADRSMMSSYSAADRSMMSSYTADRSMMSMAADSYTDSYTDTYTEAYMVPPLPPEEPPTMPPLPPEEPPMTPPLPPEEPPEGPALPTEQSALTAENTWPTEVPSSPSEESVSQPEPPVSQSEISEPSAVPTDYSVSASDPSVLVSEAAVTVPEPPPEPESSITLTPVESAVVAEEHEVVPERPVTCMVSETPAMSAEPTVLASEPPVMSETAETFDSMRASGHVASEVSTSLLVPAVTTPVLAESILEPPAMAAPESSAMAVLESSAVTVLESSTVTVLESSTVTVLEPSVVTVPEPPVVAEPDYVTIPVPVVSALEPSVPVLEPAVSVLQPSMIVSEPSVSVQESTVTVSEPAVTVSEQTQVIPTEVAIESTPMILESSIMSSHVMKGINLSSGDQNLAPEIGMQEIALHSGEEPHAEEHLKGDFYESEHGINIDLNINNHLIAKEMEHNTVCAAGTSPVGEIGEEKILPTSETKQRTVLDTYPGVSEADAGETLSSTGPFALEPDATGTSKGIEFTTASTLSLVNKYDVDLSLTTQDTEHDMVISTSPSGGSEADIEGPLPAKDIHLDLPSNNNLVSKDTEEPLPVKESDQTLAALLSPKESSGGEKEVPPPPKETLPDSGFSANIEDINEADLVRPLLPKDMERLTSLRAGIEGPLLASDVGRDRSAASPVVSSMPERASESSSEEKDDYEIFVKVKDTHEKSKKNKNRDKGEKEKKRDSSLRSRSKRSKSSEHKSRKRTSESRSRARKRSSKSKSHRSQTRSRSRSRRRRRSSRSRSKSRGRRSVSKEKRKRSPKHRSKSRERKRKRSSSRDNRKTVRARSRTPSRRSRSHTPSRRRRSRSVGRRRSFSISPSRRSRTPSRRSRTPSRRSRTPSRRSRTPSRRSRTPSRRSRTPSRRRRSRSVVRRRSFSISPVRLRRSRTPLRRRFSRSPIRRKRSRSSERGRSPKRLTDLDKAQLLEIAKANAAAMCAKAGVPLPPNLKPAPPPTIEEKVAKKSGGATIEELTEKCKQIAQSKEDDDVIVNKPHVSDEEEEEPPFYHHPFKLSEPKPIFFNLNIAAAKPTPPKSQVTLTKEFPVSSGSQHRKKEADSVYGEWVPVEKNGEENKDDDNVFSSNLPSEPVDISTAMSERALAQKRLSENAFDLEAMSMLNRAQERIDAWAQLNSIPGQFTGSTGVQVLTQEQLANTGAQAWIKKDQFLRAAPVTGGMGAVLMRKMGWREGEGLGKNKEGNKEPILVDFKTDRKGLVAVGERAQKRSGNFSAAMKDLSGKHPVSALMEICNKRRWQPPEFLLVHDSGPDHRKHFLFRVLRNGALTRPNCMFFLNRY
Chain of UniProt Q9Y6B6 (Q9Y6B6 whole entry, looked up): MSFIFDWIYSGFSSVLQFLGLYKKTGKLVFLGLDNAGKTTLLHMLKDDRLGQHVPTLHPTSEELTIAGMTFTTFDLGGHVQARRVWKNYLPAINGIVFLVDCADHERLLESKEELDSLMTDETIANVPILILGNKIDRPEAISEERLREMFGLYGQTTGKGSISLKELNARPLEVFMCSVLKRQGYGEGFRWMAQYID

Take “SEC13_P55735_77_GHEGPVWQVAWAHPMYGNILASCSYDR (UniProt P55735)”: the “probe-labelled cysteine peptide fold change” value by setting is: (10 µM) -0.107; (50 µM) -0.123.

For the target “SPECC1_Q5M775_633_EICDHQAEQLSR (UniProt Q5M775)”, the “probe-labelled cysteine peptide fold change” value is, setting by setting: (10 µM) -0.00943; (50 µM) -0.0553.

Turning to “SON_P18583_2070_ANAAAMCAK (UniProt P18583)”, the “probe-labelled cysteine peptide fold change” value is 0.0129 (10 µM) and -0.103 (50 µM).

Regarding “SPAG1_Q07617_825_EACAHLLAITAPK (UniProt Q07617)”, the “probe-labelled cysteine peptide fold change” value by setting is: (10 µM) -0.0823; (50 µM) -0.0988.

With “SAR1B_Q9Y6B6_102_NYLPAINGIVFLVDCADHER (UniProt Q9Y6B6)”, the “probe-labelled cysteine peptide fold change” value by setting is: (10 µM) 0.177; (50 µM) 0.151.

As to “SMARCD2_Q92925_298_CTLLLMLDHQPPQYK (UniProt Q92925)”, the “probe-labelled cysteine peptide fold change” value was -0.0298 (10 µM) and -0.00447 (50 µM).

With “SRBD1_Q8N5C6_912_SIVCLEDLQIGTVLTGK (UniProt Q8N5C6)”, the “probe-labelled cysteine peptide fold change” value (10 µM) was 0.0769 and the “probe-labelled cysteine peptide fold change” value (50 µM) was -0.14.

On to “SMG7_Q92540_537_NLSNNCDTGEKPVVTFK (UniProt Q92540)”, for which the “probe-labelled cysteine peptide fold change” value reads like this: (10 µM) -0.036; (50 µM) -0.226.

In the case of “SP110_Q9HB58_327_DDSTCNSTVETR (UniProt Q9HB58)”, the “probe-labelled cysteine peptide fold change” value reads like this: (10 µM) 0.0292; (50 µM) -0.106.

As to “SIGIRR_Q6IA17_174_LYDAYVSYSDCPEDR (UniProt Q6IA17)”, the “probe-labelled cysteine peptide fold change” value is 0.24 (10 µM) and -0.151 (50 µM).

As to “SPTAN1_Q13813_1622_GACAGSEDAVK (UniProt Q13813)”, the “probe-labelled cysteine peptide fold change” value (10 µM) is -0.135 and the “probe-labelled cysteine peptide fold change” value (50 µM) was -0.00186.

Turning to “SMU1_Q2TAY7_219_SHVECAR (UniProt Q2TAY7)”, the “probe-labelled cysteine peptide fold change” value reads like this: (10 µM) 0.194; (50 µM) 0.11.

Consider “SMAD4_Q13485_127_CDSVCVNPYHYER (UniProt Q13485)”, for which the “probe-labelled cysteine peptide fold change” value is, setting by setting: (10 µM) 0.000739; (50 µM) 0.0905.

“SORBS3_O60504_482_GEHICLIR (UniProt O60504)”: the “probe-labelled cysteine peptide fold change” value is, setting by setting: (10 µM) 0.12; (50 µM) 0.166.

Turning to “SEC16A_O15027_1293_YWCDAEYDAYR (UniProt O15027)”, the “probe-labelled cysteine peptide fold change” value runs as follows: (10 µM) -0.117; (50 µM) -0.311.
